These compounds were tested on PIK3CB. Settings: concentration: 1 μM, replicates: in singlicate; n = 1.
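Note: KINOMEscan kinase panel screen.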

Row | SMILES | %Inh [%]
1 | COc1ccc(Nc2nccc(N3CCC(NS(=O)(=O)c4ccc(NC(C)=O)cc4)C3)n2)cc1 (stereo not drawn) [GSK1379729] | 0
2 | CCn1c(-c2nonc2N)nc2ccccc21 [SB-693162/GW549034] | 62
3 | COc1cccc(-n2cnc3c(N)ncnc32)c1 [SKF-97416] | 32
4 | O=C(Nc1n[nH]c2nc(-c3ccccc3)c(Cl)cc12)C1CC1 [SB-734909] | 13
5 | Cc1nnc(-c2ccc3ncn(-c4ccc(S(C)=O)cc4)c3c2)o1 (stereo not drawn) | 2
6 | CCC(=O)c1c(-c2ccccc2)c2cc(Cl)ccc2c(=O)n1Cc1cc(S(C)(=O)=O)n(CC(F)F)n1 | 16
7 | Cc1ccc(-c2ccc3c(ccc4sc5c(c43)NC[C@@H](C)N=C5N(C)C)n2)cn1 | 55
8 | Cc1nnc(-c2ccc(C)c(-c3ccc(C(=O)O)cc3)c2)o1 [GW608005] | 0
9 | Fc1cccc(CSc2nnc(-c3ccc4c(c3)CCO4)o2)c1 | 14
10 | O=C(NCCNc1ccnc(Nc2ccc(F)cc2)n1)Nc1ccc2c(c1)OCO2 [GSK1379882] | 0
11 | CN(C)c1cc(-c2ccc3c(N)n[nH]c3c2)nc(N)n1 [GSK2219329] | 0
12 | COc1cc2nccc(Nc3cccc(Oc4ccccc4)c3)c2cc1OC.Cl [GW284543] | 0
13 | COc1ccc(-n2cnc3c(N)ncnc32)cc1 [SKF-97236] | 9
14 | CCCNC(=O)Nc1ccc(Oc2ncnc3ccn(C)c23)cc1 | 0
15 | COc1ccc(-c2cc3c(C)nc(N)nc3n([C@H]3CC[C@H](O)CC3)c2=O)cn1 | 100
